The list is not random: actives were taken first. Their share in the collection is about 0.88%.
RECQ1 helicase = qHTS Assay for Inhibitors of RecQ-Like Dna Helicase 1 (RECQ1) | Potency, µM (titrated, usually from 57.3 µM), inactives show top-dose activity, negative = inhibition, hits mostly inhibitors | ATP-dependent DNA helicase Q1 (Homo sapiens), P46063 | RECQ1 DNA unwinding, red fluorescence kinetic read | 240,000 compounds, 0.54% hits;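 note: plate controls were vehicle for no effect and no enzyme for full effect; nearly all actives have a fitted effect of over 30% in size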
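RECQ1T1 50 nM; forked duplex (20 bp + 30-nt ss tails) 200 nM, ATP 2 mM final; pH 8.0, 2 mM MgCl2, 2.5 ug/ml poly(dI-dC); 15 min compound preincubation; discontinuous kinetic read over 2 h at RT.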
WRN helicase inh = qHTS for Inhibitors of WRN Helicase; 360,000 compounds, 0.46% hits; Potency, µM (top dose mostly 114 µM), without a hit: at the highest dose activity change, negative = inhibition, usual class: inhibitors; WRN helicase unwinding, fluorescent forked duplex, kinetic; note: % is set by controls: 0 for no effect and ±100 for the full control effect; nearly all actives have a fitted effect of over 55% in size
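Fluorescence dequenching readout, ex 525 nm/em 598 nm, kinetic mode: forked duplex DNA (100 nM final) with adjacent fluorophore and quencher unwound by WRN (20 nM final) with 2 mM ATP. Compound preincubation 15 min, room temperature.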
APE1 inh = qHTS Assay for Inhibitors of the Human Apurinic/apyrimidinic Endonuclease 1 (APE1). recombinant APE1, TAMRA/BHQ-2 abasic DNA cleavage fluorescence. Potency, µM (series often up to 65.8 µM), without a hit: top-dose activity change, negative = inhibition, most hits filed as inhibitors. 350,000 compounds, 0.35% hits;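 note: plate controls were vehicle for no effect and reference inhibitor for full effect; nearly all actives have a fitted effect of over 55% in size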
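Enzyme (0.75 nM final) and test compound are incubated 15 min at room temperature before adding 50 nM quenched THF abasic-site duplex. Cleavage dequenches TAMRA, followed at 525/598 nm over three reads one minute apart.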
BLM helicase inh = qHTS Assay for Inhibitors of Bloom's syndrome helicase (BLM); recombinant BLM DNA unwinding, fluorescence dequenching; Potency, µM (series often up to 56.1 µM), for the others: top-dose activity change, negative = inhibition, hits mostly inhibitors; 350,000 compounds, 0.2% hits;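 note: plate controls were vehicle for no effect and no enzyme for full effect; nearly all actives have a fitted effect of over 35% in size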
ERG-DNA inh = qHTS for Small Molecule Inhibitors of the ERG Ets/DNA interaction | fluorescence polarization, His-ERG Ets domain / labelled DNA | 370,000 compounds, 0.028% hits | Transcriptional regulator ERG (Homo sapiens), P11308 | Potency, µM (top dose mostly 76.9 µM), inactives show at the highest dose FP activity, negative = inhibition, most hits filed as inhibitors; active = well fitted inhibition curve with a large enough effect in the polarisation, with a control signal flat; inconclusive = small, poorly fitted or top-dose-only effect, or effect the other way, or a change in a side signal; inactive = no such curve, though single readings can be large or run the other way; the % refers to the polarisation;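 note: polarization taken with two DNA probes labelled with fluorescein and Texas red; % of control where 0% means no effect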
Target sequence (P11308 whole entry, looked up, the tested form may be a part): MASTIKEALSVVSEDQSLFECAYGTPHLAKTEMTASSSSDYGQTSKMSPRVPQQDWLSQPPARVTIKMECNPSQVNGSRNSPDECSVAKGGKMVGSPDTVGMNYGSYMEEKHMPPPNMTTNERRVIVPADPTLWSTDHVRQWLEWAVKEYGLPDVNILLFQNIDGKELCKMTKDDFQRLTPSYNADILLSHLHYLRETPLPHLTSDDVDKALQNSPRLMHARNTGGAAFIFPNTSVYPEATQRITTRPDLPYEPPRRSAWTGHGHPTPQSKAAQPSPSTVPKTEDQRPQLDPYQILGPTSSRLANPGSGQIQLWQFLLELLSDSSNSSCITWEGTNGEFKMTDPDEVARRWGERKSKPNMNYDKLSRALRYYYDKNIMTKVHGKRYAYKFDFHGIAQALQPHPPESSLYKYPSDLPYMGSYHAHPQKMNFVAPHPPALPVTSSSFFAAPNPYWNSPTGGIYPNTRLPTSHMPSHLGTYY
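His-tagged ERG Ets domain (1 uM in the protein solution; 300mM KCl, 50mM Tris-HCl, 1mM EDTA, 1mM DTT, pH 7.5) received compound, then a probe mix of 5 nM fluorescein-DNA and 100nM Texas-615-DNA. Fluorescence polarization was read for both dyes.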
GCN5L2 inh = qHTS Assay for Inhibitors of GCN5L2; GCN5L2 HAT assay, ThioGlo1 CoA-SH fluorescence; Potency, µM (highest dose often 58.9 µM), for inactives: at the highest dose activity change, negative = inhibition, hits mostly inhibitors; 390,000 compounds, 0.21% hits; AID 504327, 2011; note: % is set by controls: 0 for no effect and ±100 for the full control effect
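Preincubate 20nM GCN5L2 with compound 15 min, RT → add 50uM ThioGlo1 + 75uM H3(1-25) + 70uM acetyl-CoA → read fluorescence 0 and 20 min. Primary qHTS; fluorescent artifacts likely.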
Active calls of the source: *; i = inactive; u = inconclusive; x = not tested or not shown; ! = not confirmed by another sample; [ ] = remark or other dose. Unless noted, calls come from the whole dose curve; as a rule, active = well fitted curve in the direction sought with a large enough effect; inconclusive = small, poorly fitted or top-dose-only effect, or another doubt; inactive = no such curve, though single readings can be large; an effect the other way counts as inactive or inconclusive. Potency is the fitted concentration of half-maximal effect.

SMILES	RECQ1 helicase	WRN helicase inh	APE1 inh	BLM helicase inh	ERG-DNA inh	GCN5L2 inh
CCN(CC)CC(=O)Nc1cccc2c1C(=O)c1ccccc1C2=O	-3%	4%	7%	-1%	-6%	-3%
Cc1cc(O)c(/C=N/c2ccccn2)c(=O)o1	u	-3%	-8%	3%	24%	-2%
COc1ccc(-c2csc(C(O)c3ccc(F)c(OC)c3)n2)cn1 (centres undefined)	x	2%	x	x	x	x
C/C(=N\NC(=O)c1cc(O)cc(O)c1)c1ccc(NC(=O)Cc2ccccc2)cc1	x	20µM*	1.3µM*	-26%	-12%	u
C=CCc1cccc(/C=N/NC(=O)CNc2ccccc2)c1O	i	-4%	-8%	-1%	-1%	x
Cc1cc(C)c(S(=O)(=O)/N=C2/C=C(Sc3ncn[nH]3)C(=O)c3ccccc32)cc1C	11%	22µM*	u	10µM*	-7%	11µM*
CC(C)C[C@@H](CN(C)N=O)N(C[C@H](Cc1ccccc1)N(CCc1ccccc1)N=O)N=O	4µM*	-1%	0%	-6%	2%	0%
Cn1c(SCC(=O)Nc2nccs2)nnc1-c1ccc(S(=O)(=O)N2CCCC2)cc1	i	-2%	1%	-1%	2%	-4%
CC(C)(C)OC(=O)CN1C(=O)S/C(=C\c2ccc(-c3cccc(C(=O)O)c3)o2)C1=O	x	x	-28%	0%	x	-18%
CCCCn1c(C)cc2c(c1=O)C1O[C@](c3ccsc3)(Cc3cc(OC)c(OC)cc31)O2	x	x	3.9µM*	-11%[12.4 µM]	x	-3%[12.7 µM]
COc1ccc(CCC(=O)O)c(O)c1	i	-13%	16µM*	-7%	-2%	u
O=c1c(-c2ccc(Cl)cc2)nc2cnc(N3CCNCC3)nc2n1Cc1cccs1	i	x	-6%	-12%	x	u
Cn1c(=S)[nH]c(=O)c2ncc(=O)[nH]c21	0%	-23%[57.1 µM]	8%	-2%	14µM*	-4%
COc1cc(C(=O)Nc2nnc(-c3sccc3C)s2)cc(OC)c1OC	-6%	50µM*	0%	-11%	-9%	-9%
Cc1ccc(C(C2=C(O)CC(C)(C)CC2=O)C2C(=O)CC(C)(C)CC2=O)s1 (centres undefined)	11%	56µM*	-5%	-1%	-5%	0%
COc1cc(-c2ccc3oc(-c4ccsc4)cc(=O)c3c2)cc(OC)c1OC	x	-3%	-7%	x	-10%	-9%
CCCCCCCCC#CCC#CCC#CCCCC(=O)O	20µM*!	x	u	5%	x	4%
COc1ccc(-n2cccc2/C=C2\C(=N)N3N=C(C(C)C)SC3=NC2=O)cc1	-12%	-24%	-6%	-13%	10%	-27%
Cn1nnc(NC(=O)/C=C/c2ccco2)n1	11%	12%	5%	-2%	5%	1%
C/C(N)=C(/C#N)C(=O)CSc1nnnn1-c1ccc(C)cc1	20µM*	-9%	-3%	-7%	-2%	-3%
N#Cc1ccc(/C=N/NC(=S)Nc2ccc(S(=O)(=O)N3CCOCC3)cc2)cc1	21%	-11%	-9%	-8%	4%	1%
COc1ccc(NC(=O)CN(Cc2ccccc2)S(=O)(=O)c2ccc(C)cc2)cc1Cl	x	x	x	-14%	5%	-1%
CC1(C)S[C@@H]2[C@H](NC(=O)C(N)c3ccccc3)C(=O)N2[C@H]1C(=O)OC1OC(=O)c2ccccc21 (some centres undefined)	x	x	3%[21 µM]	x	x	x
Cc1ccc(S(=O)(=O)c2ccc(C)cc2)cc1	-11%	1%	5%	-8%	0%	-6%
CCC(Cc1c(I)cc(I)c(O)c1I)C(=O)O (centres undefined)	x	x	x	6%	x	22µM*
SMILES	RECQ1 helicase	WRN helicase inh	APE1 inh	BLM helicase inh	ERG-DNA inh	GCN5L2 inh
Cc1ccc(/C=C/C2=Cc3c(sc(NC(=O)CSc4n[nH]c(N)n4)c3C#N)C(C)(C)C2)o1	20µM*	x	-7%	u	x	-22%
O=C1CC(c2nc(-c3ccccc3)no2)CN1c1ccccc1 (centres undefined)	x	x	x	0%	4%	-14%
COc1cc(-c2nnc(COC(=O)c3ccc(C)o3)o2)cc(OC)c1OC	x	-19%	24µM*	x	x	1%
Cc1ccc(NC(=O)CN2C(=O)S/C(=C/c3ccc(-c4cccc(C(=O)O)c4)o3)C2=O)cc1	i	u	u	-24%	12%	-4%
NC(=O)c1ccc[n+]([C@@H]2O[C@H](COP(=O)([O-])OP(=O)(O)OC[C@H]3O[C@@H](n4cnc5c(N)ncnc54)[C@H](O)[C@@H]3O)[C@@H](O)[C@H]2O)c1	x	x	-1%[21 µM]	x	x	x
CC(=O)Nc1ccc(C=NNc2ccc(S(=O)(=O)Nc3ccccc3C(=O)O)cc2[N+](=O)[O-])cc1	x	u	-4%	x	101%	u
CCOCC(O)COc1ccc(NC(=O)CC[S+](C)C)cc1 (centres undefined)	x	x	x	-10%	x	-1%
COc1ccc2c(c1OC)C(=O)N1C2SC(C)(C)[C@H]1C(=O)NC1CCCC1 (some centres undefined)	x	0%	8%	3%	-2%	32µM*
O=C(O)c1ccc(/C=C2\SC(=S)N(NC(=O)c3ccccc3)C2=O)cc1	x	-12%	36%	-1%	48%	1%
